Data on 95 molecules can be found in PubChem BioAssay AID2314 (National Center for Advancing Translational Sciences (NCATS), 2010).

About 37,000 (12%) of roughly 300,000 compounds were called active. Cut-off read from the data, not from the text of the source: active = max response mostly above about 13% (no sharp cut-off); inactive = mostly below about 14%. For the sample, actives were picked, then their nearest neighbours and some compounds at random.

A short description of this test: Cycloheximide Counterscreen for Small Molecule Inhibitors of Shiga Toxin. Note: read at 38.3 µM for the half of the compounds with a filed dose; 0% is about no effect. As to conditions: cell reporter, cycloheximide protein synthesis inhibition counterscreen; hits give high values.
Consider `COC(=O)c1nc2n(n1)C(c1ccc([N+](=O)[O-])cc1)C(C(=O)Nc1ccc(Cl)cc1)=C(C)N2` (stereo not given), for which the max response is -2.4% (inactive). Then `Cc1nc2cc(C(F)(F)F)ccc2n1CCNc1nc(-c2cc(Cl)c(N)c(Cl)c2)cs1`, with -1.25% (inactive); and `O=C(O)CCN=C1CCc2ccccc2N1`, with -2.89% (inactive). Then `COc1ccc(C2NC(=S)NC3=C2CCc2ccccc23)cc1OC` (stereo not given), with 6.79% (inactive).

For `Cc1cc(Cl)c(S(=O)(=O)Nc2ccc3c(c2)OCCO3)cc1OCC(N)=O`, the max response is 40.8% (active). Take `c1ccc(-c2cc(-c3nnc4sc(-c5ccccn5)nn34)[nH]n2)cc1`: the max response is 5.86% (inactive). Consider `O=C(NCCc1ccccc1)C1CC1`, for which the max response is 13% (inactive). Then `O=C(Nc1nnc(Cc2ccccc2)s1)c1cnccn1`, with 9.38% (inactive); and `NC1=NN(c2cccc(C(=O)O)c2)C(=O)C1`, with 131% (active). In the case of `O=C(Nc1ccc(Br)c2cccnc12)c1ccc(Cn2cc([N+](=O)[O-])cn2)o1`, the max response is -3.97% (inactive). Then `Cn1cc(C(=O)NCc2ccccc2F)cn1`, with -3.82% (inactive); and `O=C(Nc1ccc(C(=O)O)c(O)c1)c1ccccc1`, with -3.21% (inactive). Then `C/C(=N\NC(=O)c1ccoc1C)c1ccccc1O`, with 18.7% (active); and `O=C(Nc1ccc(Cl)cn1)c1cnn2cccnc12`, with 58.9% (active). Then `O=C(c1ccccc1F)N(Cc1ccccc1)Cc1ccccc1`, with -2.08% (inactive); and `Cc1cccc(-c2nc(Nc3ccc(O)cc3)c3ccccc3n2)c1`, with -0.236% (inactive).

On to `CC(C)N1CCC(NC(=O)Nc2ccccc2)CC1`, for which the max response is -2.49% (inactive).

In the case of `Cc1ccc(S(=O)(=O)c2nnn3c2nc(N2CCN(c4ccccn4)CC2)c2ccccc23)cc1`, the max response is -2.94% (inactive). Then `CN(C)CCOC1c2ccccc2-c2ccccc21`, with 0.251% (inactive); and `Cc1[nH]c2ccccc2c1/C=N/NC(=O)CNC(=O)c1ccc2c(c1)OCO2`, with -0.0106% (inactive).

As for `CC(=O)c1c(C)[nH]c(C(=O)OCC(=O)Nc2sc3c(c2C#N)CCCC3)c1C`, the max response was -1.13% (inactive). Then `O=C(Nc1c2c(nn1-c1ccccc1)CS(=O)(=O)C2)C1CCCC1`, with -1.45% (inactive). Then `COc1ccc(CNC(=O)CSc2n[nH]c(N)n2)cc1OC`, with -3.7% (inactive). For the molecule `Cc1cccc(-c2nc3ccc(C(=O)NCCN4CCN(C)CC4)cc3nc2-c2cccc(C)c2)c1`, the max response is -13.3% (inactive). Then `CCN(C(=O)C1CCCN(c2nc(-c3ccc(OC)cc3)no2)C1)c1ccc(OC)cc1` (stereo not given), with -1.83% (inactive); and `CC1=C(C(N)=O)C(c2ccc(Br)cc2)n2ncnc2N1` (stereo not given), with -0.44% (inactive); and `COc1ccc(C(=O)Nc2cccnc2)cc1C(=O)Nc1cccnc1`, with -0.996% (inactive).

As for `COCc1cc(C(C)=O)ccc1OC`, the max response is -7.85% (inactive). Consider `O=C1C(C=NCC2CCCO2)=C(O)c2ccccc21` (stereo not given), for which the max response is 32.1% (active). Then `Cc1ccccc1-n1nnc2c(=O)oc3ccccc3c21`, with -0.308% (inactive); and `COc1ccccc1OCCCC(=O)Nc1ccc2c(c1)OCCO2`, with 32.1% (active); and `CCN(CC)CCOCCOc1ccc(Cl)c2ccccc12`, with -2.87% (inactive). Then `O=c1c2c(nc3n1CCCCC3)sc1c(O)cccc12`, with 12.7% (inactive); and `O=C(CCCCCn1c(=S)[nH]c2cc3c(cc2c1=O)OCO3)N1CCN(c2ccc(F)cc2)CC1`, with 10.7% (inactive). Then `COc1cccc(/C=N/NC(=O)c2cccc([N+](=O)[O-])c2)c1OS(=O)(=O)c1ccc(C)cc1`, with 1.94% (inactive); and `Cc1ccc(NC(=S)N(CCCN2CCC(C)CC2)Cc2ccco2)cc1`, with -1.16% (inactive); and `CCOc1cc(/C=C2\SC(N3CCCCC3)=NC2=O)ccc1O`, with 36.3% (active). In the case of `COc1ccc(NC(=O)c2sc(N)nc2-c2ccccc2)cc1`, the max response is 1.95% (inactive).

With `O=C(NCc1ccccc1)[C@H]1C[C@@H]1[C@H](NP(=O)(c1ccccc1)c1ccccc1)c1ccccc1`, the max response is 4.56% (inactive). `Cc1coc2c(O)cc3c(c12)OC1(N2CCCCC2)C(=O)NCCCC31` (stereo not given): the max response was -0.492% (inactive). Regarding `COc1ccc(Br)cc1CN(C)CC(=O)Nc1cc([N+](=O)[O-])ccc1OC`, the max response is -1.88% (inactive).

For the molecule `CONc1nc2nonc2nc1NOC`, the max response was -2.64% (inactive).

For the molecule `COc1ccc(OC)c(C(=O)NC(CC(N)=O)c2ccc(N3CCC(N4CCCCC4)CC3)c([N+](=O)[O-])c2)c1` (stereo not given), the max response was 4.9% (inactive).

With `CN(C)c1nc(N)nc(CSc2ccccn2)n1`, the max response is 21.5% (active). Then `CCn1c(CC(=O)Nc2ccccc2)nnc1SCC(=O)N1CCOCC1`, with -2.97% (inactive).

Regarding `CC(C)(C)c1ccc(/C=C/C(=O)NC2CCS(=O)(=O)C2)cc1` (stereo not given), the max response is 5.09% (inactive). Then `O=C(Nc1nnc(C2CC2)s1)c1ccccn1`, with 34.9% (active). Then `COCCOC(=O)c1[nH]c2c(c1C)C(=O)CC(c1ccc(OC)cc1)C2` (stereo not given), with 7.29% (inactive); and `c1cncc(-c2nnc3n2C2(CCCCC2)Cc2ccccc2-3)c1`, with -1.12% (inactive). Then `COc1cc(NS(=O)(=O)c2ccc(NC(=O)c3ccc([N+](=O)[O-])cc3)cc2)ncn1`, with -2.23% (inactive); and `O=C(COC(=O)Cc1ccccc1)Nc1ccc(F)cc1`, with -1.31% (inactive).

As to `CS(=O)(=O)N1CCCC(C(=O)Nc2ccccc2C(F)(F)F)C1` (stereo not given), the max response is 0.965% (inactive). Take `O=C(COC(=O)c1ccccn1)Nc1cccc2ccccc12`: the max response is -1.89% (inactive). Then `CC(=O)NCCC(=O)Nc1nc(-c2ccc3c(c2)OCCO3)cs1`, with 36.2% (active); and `CC(=O)Nc1ccc(N2C(=O)C3C4C=CC(CC4)C3C2=O)cc1` (stereo not given), with 3.43% (inactive). Then `O=C1c2ccccc2C2=Nc3ccccc3SC(c3ccccc3F)C12` (stereo not given), with 9.05% (inactive); and `Cc1cc(C)c2nc(N3CCC(C(=O)NCCN4CCOCC4)CC3)sc2c1`, with -2.32% (inactive). Then `O=c1onc(-c2c(F)cccc2F)n1-c1ccccc1Cl`, with -4.66% (inactive).

For `COc1ccccc1C(=O)N/C(=C/c1ccc2c(c1)OCO2)C(=O)Nc1cccc(C(=O)O)c1`, the max response is -2.49% (inactive). Then `Cc1ccc(NC(=O)COC(=O)C2C3CC4OC(=O)C2C4C3)cc1Cl` (stereo not given), with 6.04% (inactive); and `O=C(Nc1ccccc1)OCc1cc(-c2ccc(Cl)cc2)on1`, with -2.77% (inactive). Then `COc1ccc(N2CCN(C(=O)CCc3nc(-c4ccc(C)cc4)no3)CC2)cc1`, with -3.69% (inactive); and `Cc1ccc(N(CC(=O)Nc2cc(C)cc(C)c2)S(=O)(=O)c2cccc3nonc23)cc1`, with -2.6% (inactive); and `CSc1ncccc1C(=O)Nc1ccc(C)cn1`, with 9.66% (active). Then `COc1cc(C(C)=O)ccc1OC(=O)CN1C(=O)c2ccccc2C1=O`, with -2.6% (inactive); and `Cc1cccc(C(=O)N2CCCC(Nc3ccc(C(C)C)cc3)C2)n1` (stereo not given), with 17.8% (inactive). On to `Cc1cc2c(cc1C)N(Cc1ccccc1)C1=NCCCN12`, for which the max response is -2.27% (inactive). Then `CCN(CC(=O)NCCCN1CCOCC1)S(=O)(=O)c1cc(Cl)ccc1Cl`, with 5.99% (inactive); and `Cc1cccc(-c2c(NC(=O)c3ccco3)oc3ccc(Cl)cc3c2=O)c1`, with -1.7% (inactive). Consider `CC1(C(=O)N/N=C/c2cc3c(cc2Br)OCO3)CC1(Br)Br` (stereo not given), for which the max response was 4.29% (inactive). Regarding `CCOC(=O)c1c(-c2ccc(C)cc2)csc1/N=C(\C)C1=C(O)c2ccccc2C1=O`, the max response is 11.2% (active). Then `CC(C)C[C@@H](NC(=O)[C@H]1CCCN1C(=O)Cc1ccccc1)C(N)=O`, with 8.92% (inactive). Then `COc1ccc(-c2nc(SCC(=O)N3CCCC3)n[nH]2)cc1`, with -1.17% (inactive); and `Nc1nc(SC23CC4CC(CC(C4)C2)C3)ns1`, with -2.92% (inactive).

As to `COc1cccc(C2Nc3cccc4cccc(c34)N2)c1`, the max response is 1.12% (inactive). Then `CCN(CC)CCCNC(=S)N(CCO)Cc1cc2cc3c(cc2[nH]c1=O)OCO3`, with -1.33% (inactive). Then `Cc1ccccc1CN1C[C@@H]2C[C@@H](c3cn(C)nc3-c3ccccc3)N3CCC[C@@]23C1=O`, with -1.2% (inactive); and `Cc1c(C)c2ccc(OCC(=O)N3CCN(c4cccc(Cl)c4)CC3)cc2oc1=O`, with -3.72% (inactive). Turning to `CC/C(=N\NC(=O)c1ccccc1O)c1c(O)n(Cc2ccccc2)c(=O)[nH]c1=O`, the max response was 23% (active).

For `OCCC1CN(Cc2ccc(Oc3ncccn3)cc2)CCN1CCc1ccccc1` (stereo not given), the max response was 14.5% (active).

Take `O=S(=O)(Cc1cc(Cl)nc(-c2cccnc2)n1)c1ccccc1`: the max response was -0.203% (inactive). Then `COc1ccc(-n2c(-c3ccc(OC)c(OC)c3)n[nH]c2=S)cc1`, with -1.61% (inactive); and `C=CCn1c(=O)c(C(=O)NCc2ccc3c(c2)OCO3)c(O)c2ccccc21`, with -4.21% (inactive). Then `O=C(O)c1ccc(NC(=O)c2ccc(COc3ccc(Cl)cc3)o2)cc1`, with 2.26% (inactive); and `Cc1ccc(N)cc1-n1c(C)ccc1C`, with 23.9% (active); and `Cc1cccc(NC(=O)C2CCN(C(=O)NC3CCCCC3)CC2)c1`, with -6.02% (inactive). Regarding `O=C(Nc1ccccc1)N1CCN(C(=O)Nc2ccccc2)CC1`, the max response is -0.439% (inactive). Then `Cn1c(=O)c2c(nc(N3CCCCCC3)n2CC(=O)c2ccc(Br)cc2)n(C)c1=O`, with 4.19% (inactive). Then `O=C(NC1CCCC1)c1cc(-c2ccccc2)on1`, with 30.6% (active). Then `CCOc1ccc(N(C)Cc2cc(=O)oc3ccc(OC)cc23)cc1`, with -1.56% (inactive); and `Cc1cc(NC(=O)c2cnn3cccnc23)n(-c2ccccc2)n1`, with 0.387% (inactive); and `COc1cc(/C=N/NC(=O)Nc2ccccc2)ccc1OCCOc1ccccc1C`, with -1.6% (inactive). On to `Cc1ccc(Nc2ccc(C(N)=O)cc2[N+](=O)[O-])cc1`, for which the max response is 14.3% (active). Then `COc1ccc(OC)c(/C=C/C(=O)OCC(=O)Nc2ccc3c(c2)OCCO3)c1`, with 4.24% (inactive). Then `Nc1ccc(Nc2ccccc2)cc1`, with -1.73% (inactive).
